The results in this text go back to PubChem BioAssay (NCI).

This is part of a sample that, as a whole, favours compounds with a hit. Of some 83,000 tested, about 20% had one in any assay.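 Single-concentration screen, 48 h exposure, 96-well plates. Endpoint: percent growth. Below 10 = active.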 Values without a mark were called inactive. Calls of active or inactive are those of the source.

The subject of the assay is HL-60(TB) leukemia. Briefly: NCI-60 one-dose screen, 48 h (100 = growth as untreated, 0 = no growth, -100 = all killed). To be noted: 10 µM unless noted.
Turning to `Nc1nc(Nc2ccccc2)c2ncn(Cc3cc4c(cc3Br)OCO4)c2n1`, the growth was -11.7% (active).

For `CN1C[C@@H](c2ccc(Cl)cc2)[C@]2(NC(=S)N(c3ccccc3)C2=O)[C@@]12C(=O)NC1C=CC(Br)=C[C@H]12` (some centres not stated), the growth is 40.2%. Under `CON1CCC[C@]2(C)[C@H]3CC[C@@H]4[C@H]5[C@@H](O)C(C)(C)CC[C@]5(CO)CC[C@@]4(C)[C@]3(C)CC[C@H]2C1(C)C` stands 91.5%. The same measure for `C=C(C)[C@@H]1CC[C@]2(COCCCN)CC[C@]3(C)[C@H](CC[C@@H]4[C@@](C)(CCCNCCCN)[C@H](C(=C)C)CC[C@]43C)[C@@H]12`: -9.28% [100 µM] (active); for `CCCC(=O)OCC(COC(=O)CCC)OC(=O)CCC`: 100%.

For `c1cc(NCCCCN2CCOCC2)c2ccc3c(ccc4c(NCCN5CCOCC5)ccnc43)c2n1`, the growth was 47.2%.

On to `COc1cc(-c2nc(-c3nc4cc(C(=O)c5ccccc5)ccc4[nH]3)cc3c2[nH]c2ccccc23)cc(OC)c1OC`, for which the growth was 89.7%. With `Cc1nc2ccccc2c(/C=C/c2ccc(Cl)cc2)c1C(=O)/C=C/c1ccc(C(F)(F)F)cc1`, the growth was -37% (active). Take `Cc1ccc(C2=NN(c3ccc(S(C)(=O)=O)cc3)C(=O)CC2)cc1`: the growth is -12% (active). The same measure for `CN1CCN(Cc2ccc(NC(=O)c3cncc(C#Cc4c(N)ncc5ccccc45)c3)cc2C(F)(F)F)CC1`: -53.2% (active); for `CC(=O)N(C)N=Nc1ccc(C)cc1`: 117%. Under `Cc1sc2nc(CSc3nnc(-c4ccco4)o3)[nH]c(=O)c2c1C` stands 68.6%.
